# Source: the supplement of paper PMC6555819
# Assays:
# Assay in all cases: PBM binding z-score (relative to random genomic background probes); higher = stronger binding; sequences stand for … in GC…GCGATTGACAGCGTAGAATGAAGG
# [1] = tested on: FXR:RXRa (NR concentration 270 nM, RXRa partner concentration 90 nM)
# Outline: (§1)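 Binding z-scores take random background probes as their reference. They come from custom Agilent 4×180K protein-binding microarrays incubated 1 h with ligand-free nuclear receptor dimers, with antibodies against each partner (one per run) detecting binding. Scanned fluorescence was regression-normalized.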
# [2] = tested on: LXRa:RXRa (NR concentration 270 nM, RXRa partner concentration 90 nM)
# Outline: as §1
# [3] = tested on: LXRa homodimer (NR concentration 270 nM)
# Outline: as §1
# [4] = tested on: LXRb:RXRa (NR concentration 270 nM, RXRa partner concentration 90 nM)
# Outline: as §1
# [5] = tested on: LXRb homodimer (NR concentration 270 nM)
# Outline: as §1
# [6] = tested on: PPARa:RXRa (NR concentration 270 nM, RXRa partner concentration 90 nM)
# Outline: as §1
# [7] = tested on: PPARg:RXRa (NR concentration 180 nM, RXRa partner concentration 90 nM)
# Outline: as §1
# [8] = tested on: PPARg:RXRa 270nM:90nM, anti-RXR (NR concentration 270 nM, RXRa partner concentration 90 nM)
# Outline: as §1
# [9] = tested on: PPARg:RXRa 30nM:10nM, anti-RXR (NR concentration 30 nM, RXRa partner concentration 10 nM)
# Outline: as §1
# [10] = tested on: PPARg:RXRa 90nM:30nM, anti-RXR (NR concentration 90 nM, RXRa partner concentration 30 nM)
# Outline: as §1
# [11] = tested on: PPARg:RXRa DBDmut IVT, anti-RXR (DBD mutation: RXRa K156A/R161A, NR concentration 270 nM, RXRa partner concentration 90 nM)
# Outline: as §1
# [12] = tested on: PPARg:RXRa IVT, anti-PPARg (NR concentration 270 nM, RXRa partner concentration 90 nM)
# Outline: as §1
# [13] = tested on: PPARg DBDmut:RXRa IVT, anti-PPARg (DBD mutation: PPARg1 K132A/R137A, NR concentration 270 nM, RXRa partner concentration 90 nM)
# Outline: as §1
# [14] = tested on: PPARg DBDmut IVT, anti-PPARg (DBD mutation: PPARg1 K132A/R137A, NR concentration 270 nM)
# Outline: as §1
# [15] = tested on: PPARg homodimer (NR concentration 180 nM)
# Outline: as §1
# [16] = tested on: PXR:RXRa (NR concentration 270 nM, RXRa partner concentration 90 nM)
# Outline: as §1
# [17] = tested on: PXR homodimer (NR concentration 270 nM)
# Outline: as §1
# [18] = tested on: RARa:RXR (NR concentration 270 nM, RXRa partner concentration 90 nM)
# Outline: as §1
# [19] = tested on: RARa homodimer (NR concentration 270 nM)
# Outline: as §1
# [20] = tested on: RARb:RXRa (NR concentration 270 nM, RXRa partner concentration 90 nM)
# Outline: as §1
Sequence,PBM binding z-score [1],PBM binding z-score [2],PBM binding z-score [3],PBM binding z-score [4],PBM binding z-score [5],PBM binding z-score [6],PBM binding z-score [7],PBM binding z-score [8],PBM binding z-score [9],PBM binding z-score [10],PBM binding z-score [11],PBM binding z-score [12],PBM binding z-score [13],PBM binding z-score [14],PBM binding z-score [15],PBM binding z-score [16],PBM binding z-score [17],PBM binding z-score [18],PBM binding z-score [19],PBM binding z-score [20]
CCTTACGGGTCACTCCAGGTTCTAGCATCGGAGT,4.8,4.87,0.141,2.7,-0.137,4.28,2.96,3.49,0.999,2.15,2.92,3.24,0.0574,-0.343,1.37,3.13,-0.323,3.39,0.55,3.63
ATCGAAACGTCGACGAGGTGAGTATACACCGTTT,-0.264,-0.5,-0.605,-0.525,-0.00441,-0.269,0.855,-0.111,-0.111,-0.157,-0.306,0.572,0.364,1.43,-0.489,-0.346,-0.33,-0.0607,0.109,-0.0586
CCTAGTTGGTCAGGAGGCCACACACCGGATATGA,0.457,0.364,0.335,0.191,0.0739,0.181,0.848,0.732,0.118,0.128,0.654,1.37,0.117,-0.424,0.805,-0.041,0.627,-0.174,0.55,1.23
ATCGAATGGTCGAGGTGAGTATAGAGAAAGGGAA,0.114,-0.0823,-0.329,-0.326,-0.256,0.069,0.444,-0.0117,0.061,0.091,-0.483,0.658,1.03,0.73,0.372,-0.283,0.0857,0.0342,0.112,0.541
CCTCGGAGGTCAGAAGGTCAGAGCTGTCCGCTTT,5.84,4.89,1.19,3.83,0.259,4.92,3.38,5.24,1.27,3.92,2.53,3.5,-1.11,-1.86,5.71,4.71,0.603,6.73,0.835,5.16
GATAGTTGGTCAGTAAAAGGTCACACACCGGTCG,3.47,4.21,4.89,4.06,0.786,4.57,3.46,4.68,2.35,3.8,1,3.26,0.61,0.944,4.23,4.92,1.52,5.65,3.2,4.42
ATCGAAACGTCGTGAGGTGAGTATACAGAAAGGC,-0.206,-0.348,-0.532,-0.359,-0.538,-0.0386,0.851,-0.286,-0.051,0.0788,-0.959,0.149,1.07,-0.047,-0.199,-0.306,-0.433,0.0512,-0.494,-0.0846
CCTAGTTGGTCAGGAGGTCACAAACCGGATATGA,3.32,2.85,1.66,3.16,0.659,3.98,3.09,3.7,1.19,2.73,1.35,3.19,0.681,-0.00546,3.21,3.77,1.38,4.45,2.04,3.37
CAAACTAGGTCACGAAAGGGCAAAGTCGAATGAC,5.72,6.91,2.43,5.14,0.531,5.68,9.64,7.9,6.2,8.08,8.03,9.13,2.95,1.67,4.28,5.85,0.485,5.03,2.03,4.99
TCTAGCTGGTCAAAGGTCACACACTCGAAATGCG,5.6,6.17,3.41,5.31,0.629,6.34,10.5,9.37,9.91,10.1,2.35,5.48,0.807,1.12,4.18,6.12,0.771,7.74,2.13,4.89
GCTCGGAGGACAAGGTCAGGGCTTTGTCCGTAGA,2.38,2.11,-0.64,1.71,-0.689,2.95,1.07,1.94,-0.338,0.806,-0.354,1.3,-0.608,-0.233,0.661,2.03,-0.681,2.71,-0.898,3.83
ACTAGTTGGTCACCTGAGGTCACACACAATTCGG,4.76,6.29,6.67,4.97,1.5,4.17,2.75,3.37,1.09,2.1,2.55,3.78,1.79,1.35,4.91,6.25,3.12,5.48,2.94,3.91
ATCGAATGGTCGTGAGGTGAGTATACAGAAAGGC,0.132,-0.131,-0.134,-0.373,-0.124,-0.301,0.654,-0.486,-0.0496,-0.425,-0.654,0.348,0.375,-0.00822,0.181,-0.104,0.00681,0.113,0.259,0.464
